Only some compounds are listed: those with a hit (about 2.1% of all), similar ones and a draw of the others.
HNF4A DNA FP – change in binding of human HNF4 alpha to DNA. P41235. HNF4a-FITC DNA binding, fluorescence polarization, 1 h. activity change, % at 10 µM. hit rate 0.3% among 360,000. AID 1224865; in the data active = activity change above about 30%, passing the limit was not always enough
Target sequence (P41235 whole entry, looked up): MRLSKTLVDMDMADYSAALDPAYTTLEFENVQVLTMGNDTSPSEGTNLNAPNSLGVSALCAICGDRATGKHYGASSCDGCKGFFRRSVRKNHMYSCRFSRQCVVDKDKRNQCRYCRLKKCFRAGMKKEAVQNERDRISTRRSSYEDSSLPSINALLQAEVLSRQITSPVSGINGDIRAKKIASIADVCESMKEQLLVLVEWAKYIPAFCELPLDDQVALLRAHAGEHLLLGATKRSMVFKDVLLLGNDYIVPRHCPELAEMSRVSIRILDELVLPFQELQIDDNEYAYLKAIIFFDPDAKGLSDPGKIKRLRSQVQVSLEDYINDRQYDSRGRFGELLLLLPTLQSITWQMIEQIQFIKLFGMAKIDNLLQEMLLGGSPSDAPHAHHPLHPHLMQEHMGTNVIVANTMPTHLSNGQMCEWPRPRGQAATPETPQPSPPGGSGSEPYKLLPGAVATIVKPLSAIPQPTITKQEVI
Myeloid diff 2 – promotes myeloid progenitor differentiation; ER-HoxA9 myeloid progenitors, lysozyme-GFP differentiation, flow cytometry; hit rate 1% among 360,000; calls only at 10 µM;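 active = normalized GFP-positive differentiation at or above the plate's own cutoff, the solvent-only control mean plus 3 SD; inconclusive = no clear call, values can overlap the other calls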;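 also: cells exposed to compound for four days before flow analysis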
TPT1 inhibitor – inhibitors of Candida albicans tRNA 2'-phosphotransferase TPT1; recombinant caTPT1, FP RNA substrate dephosphorylation; hit rate 0.81% among 300,000; inhibition, % at 5 µM; AID 1962;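 active = inhibition above the mean of all tested compounds plus 3 SD, set per screening campaign, cut at about 24% in these data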;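 also: plate controls were DMSO alone for no effect and ferristatin control at 100 nM for full effect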
Rpn11 block – Rpn11 (human) deubiquitinase inhibition; inhibition, % at 20 µM; hit rate 0.59% among 360,000; human 26S proteasome, Ub4-pepOG fluorescence polarization; 20S core pre-blocked with epoxomicin; O00487;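 active = inhibition at 20 µM, scaled to each plate's controls, above about 33%, limit read from the data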
Rpn11 inh conf – Rpn11 inhibition confirmation, single concentration. shares compounds with Rpn11 block. purified human 26S proteasome, Ub4-pepOG fluorescence polarization; proteasome pretreated with epoxomicin. inhibition, % at 20 µM. hit rate 29% among 1,900
MMP-2 counter – counter-screen for RPN11 inhibitors: inhibition of human MMP-2. recombinant MMP-2, FRET peptide cleavage fluorescence. inhibition, % at 20 µM. hit rate 4% among 1,900. shares compounds with Rpn11 block;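 also: human MMP-2 activated beforehand with APMA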
Thrombin FP – counter-screen for RPN11 inhibitors: inhibition of bovine thrombin; inhibition, % at 20 µM; bovine thrombin cleavage of Ub4-pepOG, fluorescence polarization; shares compounds with Rpn11 block; hit rate 13% among 1,900;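 active = mean inhibition at least 40% at 20 µM, or signal 3 deviations below plate average, so some actives read negative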;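 also: plate controls were thrombin with DMSO for no effect and buffer wells lacking thrombin for full effect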
The depositor's hits bear a star; i = inactive; ? = inconclusive; / = no result given; + = active, no number. Rule as the data show it, unless noted: active = inhibition above about 40%; inactive = the rest.

SMILES	HNF4A DNA FP	Myeloid diff 2	TPT1 inhibitor	Rpn11 block	Rpn11 inh conf	MMP-2 counter	Thrombin FP
O=C1CS(=O)(=O)N(Cc2ccccc2F)c2ccc(Br)cc21	1	i	/	50*	-15	-32	-14
COc1cc2cc(C(=O)N(C)C3CCS(=O)(=O)C3)[nH]c2cc1OC (stereo not given)	2	i	-3	2	/	/	/
O=C(Nc1ccccc1)C1=C[C@@H](c2ccc3c(c2)OCO3)C[C@@H](OCCCCO)O1	3	i	2	2	/	/	/
COc1ccc2cc(-c3csc(-c4cccnc4)n3)ccc2c1	-1	i	0	65*	9	-12	3
Cc1nnsc1C(=O)N/N=C/c1ccccc1	-5	i	5	-4	/	/	/
O=C(Nc1ccc(Br)cn1)C1CCCN1S(=O)(=O)c1ccccc1 (stereo not given)	-1	/	-7	-5	/	/	/
O=C(Nc1nc(-c2ccco2)c(-c2ccco2)s1)c1c(F)cccc1Cl	5	i	/	53*	-6	2	-21
CCc1ccc(N2C(=O)Cc3c2nc(N)c(C#N)c3N)cc1	4	i	0	21	/	/	/
Cc1cc(C)n(C(=O)c2cc([N+](=O)[O-])cc([N+](=O)[O-])c2)n1	-1	i	0	-1	/	/	/
CN(C)CCN1C(=O)C2C(C(=O)Nc3cc(Cl)cc(Cl)c3)C3C=CC2(O3)C1C(=O)NC1CCCCC1 (stereo not given)	-2	i	-7	-2	/	/	/
CC1(C)CC(=O)C=C(Nc2ccc(OCC(F)(F)C(F)F)cc2)C1	23	i	0	105*	9	15	3
FC(F)(F)c1cccc(NC(=S)Nc2ccc(Cl)c(Cl)c2)c1	5	i	1	37*	-8	21	-24
CC(OC(=O)c1cccs1)C(=O)NC1CC1 (stereo not given)	1	i	3	38*	-4	-36	-19
COCCNC(=O)c1[nH]c(C(F)(F)F)nc1-c1ccccc1	2	i	/	3	/	/	/
Cc1csc2c(N3CCN(C(=O)c4ccc(C(C)(C)C)cc4)CC3)ncnc12	7	i	1	-5	/	/	/
CCCCCCCCCCOC(=O)Cn1c(COc2ccccc2)[n+](C)c2ccccc21	7	i	-5	-4	/	/	/
COc1ccc2oc(C(=O)Nc3nc(-c4ccccn4)cs3)c(C)c2c1	6	i	14	42*	52*	13	9
COC(=O)Cn1c(=O)c(=O)n(CC(=O)OC)c2ccccc21	1	i	0	-4	/	/	/
Cc1nonc1NC(=O)Nc1cccnc1	-2	i	-4	+	1	-9	-14
CC1=NN(c2ccccc2)C(=O)C1/C=C1\NC(=S)NC1=O (stereo not given)	-10	i	2	45*	84*	19	24
CCN(CC)c1nc2c3c(nc4c(c3c1C#N)CC(=O)N4c1ccc(Cl)cc1)NC(C)=N2	12	i	22	43*	11	-20	-16
O=C(Cc1ccccc1)Nc1cccc(-c2nc3ncccc3o2)c1	-2	i	-5	-18	/	/	/
Cc1ccc(NC(=O)CCc2nc3sc4c(c3c(=O)[nH]2)CCCC4)nc1	18	i	17	49*	78*	-3	35
O=C1c2cccc(NCCCNCCO)c2C(=O)c2cccc(NCCCNCCO)c21	42	i	/	42*	21	38	-44
O=C(NCCc1ccccc1)C1CCN(c2nc3ccccc3o2)CC1	-4	i	3	0	/	/	/
COc1cc(SC#N)ccc1N=Cc1c(C)[nH]n(-c2ccc(Cl)cc2)c1=O	19	i	8	141*	7	3	6
COCCNC(=O)C1(C)CCCN(Cc2ccc(-c3ccccc3)o2)C1 (stereo not given)	-2	i	/	5	/	/	/
CC(C)CCN1C(=O)c2ccc(C(=O)NCC3CCCO3)cc2C1=O (stereo not given)	-2	i	1	-1	/	/	/
Cc1cccc(N2CCN(C(=O)Cc3ccc(-n4c(=O)[nH]c5ccsc5c4=O)cc3)CC2C)c1 (stereo not given)	0	i	0	2	/	/	/
CN(CCc1ccccc1)C(=O)CC1C(=O)NCCN1Cc1ccccn1 (stereo not given)	-6	i	/	-12	/	/	/

From PubChem BioAssay
